Where “and” joins values, the source holds several entries; their conditions need not be identical. Equal entries are not always repeated. Out of some 5,500 compounds screened, about 2,000 (36%) were called active. About 18% were inconclusive and are not listed. No stated cut-off is given here; in the data, active means normalized growth mostly below about 0.91 (no sharp cut-off); inconclusive means no clear call, values can overlap the other calls; inactive means mostly above about 0.92. This is one part of the list.
Test: chemical genetic growth profiling, strain panel (AID 1159580);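 further: tested at 20 µM; growth read once vehicle control cultures reached saturation at 30 °C; 1 = growth at the plate median or of vehicle wells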
Conditions: S. cerevisiae deletion strains, growth OD
[1] = locus YHR030C, strain SLT2, stronger effect = lower value
[2] = locus YHR079C, strain IRE1, stronger effect = lower value
[3] = locus YJL095W, strain BCK1, stronger effect = lower value
[4] = locus YJR066W, strain TOR1, stronger effect = lower value
[5] = locus YLR113W, strain HOG1, stronger effect = lower value
[6] = locus YNL183C, strain NPR1, stronger effect = lower value
[7] = locus YOR231W, strain MKK1, stronger effect = lower value
[8] = locus YPL256C, strain CLN2, stronger effect = lower value

Measured: normalized growth

CCCCCCCCCCCCCCCC[n+]1ccccc1
active: locus YAL013W, strain DEP1, stronger effect = lower value 0.0574 | locus YAL021C, strain ccr4, stronger effect = lower value 0.0611 | locus YAL026C, strain drs2, stronger effect = lower value 0.0581 | locus YAL030W, strain snc1, stronger effect = lower value 0.0525 | locus YBL061C, strain skt5, stronger effect = lower value 0.0581 | locus YBR009C, strain hhf1, stronger effect = lower value 0.0558 | locus YBR021W, strain FUR4, stronger effect = lower value 0.0963 | locus YBR023C, strain chs3, stronger effect = lower value 0.0594 | locus YBR171W, strain sec66, stronger effect = lower value 0.0739 | locus YBR229C, strain ROT2, stronger effect = lower value 0.0303 | locus YBR231C, strain swc5, stronger effect = lower value 0.0577 | locus YBR279W, strain paf1, stronger effect = lower value 0.0555 | locus YCL011C, strain gbp2, stronger effect = lower value 0.053 | locus YCL016C, strain dcc1, stronger effect = lower value 0.0599 | locus YCL029C, strain bik1, stronger effect = lower value 0.058 | locus YCL061C, strain MRC1, stronger effect = lower value 0.0607 | locus YCL069W, strain vba3, stronger effect = lower value 0.0581 | locus YCR088W, strain abp1, stronger effect = lower value 0.0584 | locus YDL005C, strain med2, stronger effect = lower value 0.0695 | locus YDL035C, strain GPR1, stronger effect = lower value 0.0498 | locus YDL040C, strain nat1, stronger effect = lower value 0.0541 | locus YDL074C, strain BRE1, stronger effect = lower value 0.0827 | locus YDL101C, strain DUN1, stronger effect = lower value 0.0526 | locus YDL134C, strain PPH21, stronger effect = lower value 0.0538 | locus YDL185W, strain tfp1, stronger effect = lower value 0.0538 | locus YDL192W, strain arf1, stronger effect = lower value 0.0595 | locus YDR001C, strain nth1, stronger effect = lower value 0.0571 | locus YDR069C, strain doa4, stronger effect = lower value 0.0582 | locus YDR101C, strain arx1, stronger effect = lower value 0.0554 | locus YDR137W, strain rgp1, stronger effect = lower value 0.0947 | locus YDR150W, strain NUM1, stronger effect = lower value 0.0551 | locus YDR159W, strain sac3, stronger effect = lower value 0.0818 | locus YDR162C, strain NBP2, stronger effect = lower value 0.047 | locus YDR195W, strain ref2 0.109 | locus YDR297W, strain sur2, stronger effect = lower value 0.0517 | locus YDR318W, strain mcm21, stronger effect = lower value 0.0596 | locus YDR334W, strain swr1, stronger effect = lower value 0.061 | locus YDR335W, strain msn5, stronger effect = lower value 0.0563 | locus YDR388W, stronger effect = lower value 0.0552 | locus YDR392W, strain spt3, stronger effect = lower value 0.068 | locus YDR502C, strain sam2, stronger effect = lower value 0.0615 | locus YEL003W, strain gim4, stronger effect = lower value 0.0501 | locus YEL037C, strain rad23, stronger effect = lower value 0.0542 | locus YEL061C, strain CIN8 (second series), stronger effect = lower value 0.0582 | locus YEL061C, strain CIN8, stronger effect = lower value 0.0502 | locus YER015W, strain faa2, stronger effect = lower value 0.0581 | locus YER016W, strain bim1, stronger effect = lower value 0.0593 | locus YER110C, stronger effect = lower value 0.0712 | locus YER111C, strain swi4, stronger effect = lower value 0.0669 | locus YER155C, strain BEM2 (second series), stronger effect = lower value 0.0821 | locus YER155C, strain BEM2, stronger effect = lower value 0.0622 | locus YER167W, strain BCK2, stronger effect = lower value 0.0514 | locus YFR010W, strain ubp6, stronger effect = lower value 0.0662 | locus YGL078C, strain dbp3, stronger effect = lower value 0.0557 | locus YGL086W, strain mad1, stronger effect = lower value 0.0563 | locus YGL167C, strain pmr1, stronger effect = lower value 0.0673 | locus YGL173C, strain kem1, stronger effect = lower value 0.0629 | locus YGL227W, strain vid30, stronger effect = lower value 0.062 | locus YGL240W, strain doc1, stronger effect = lower value 0.0671 | locus YGL248W, strain PDE1, stronger effect = lower value 0.0451 | locus YGL253W, strain hxk2, stronger effect = lower value 0.0516 | locus YGR135W, strain pre9, stronger effect = lower value 0.0612 | locus YGR252W, strain gcn5, stronger effect = lower value 0.17 | locus YHR013C, strain ard1, stronger effect = lower value 0.0961 | locus YHR027C, strain rpn1, stronger effect = lower value 0.0594 | [1] 0.0512 and 0.0945 | locus YHR079C, strain IRE1 (second series), stronger effect = lower value 0.0605 | [2] 0.11 | locus YHR094C, strain hxt1, stronger effect = lower value 0.0564 | locus YHR129C, strain ARP1, stronger effect = lower value 0.0537 | locus YHR142W, strain chs7, stronger effect = lower value 0.0693 | locus YHR200W, strain rpn10, stronger effect = lower value 0.0581 | locus YIL066C, strain RNR3, stronger effect = lower value 0.0411 | locus YIL073C, strain SPO22, stronger effect = lower value 0.106 | locus YIL125W, strain kgd1, stronger effect = lower value 0.0545 | locus YIR030C, strain dcg1, stronger effect = lower value 0.0571 | locus YJL092W, strain hpr5, stronger effect = lower value 0.0574 | locus YJL095W, strain BCK1 (second series), stronger effect = lower value 0.0528 | [3] 0.0624 and 0.0966 | locus YJL115W, strain asf1, stronger effect = lower value 0.0684 | locus YJL129C, strain trk1, stronger effect = lower value 0.0768 | locus YJL134W, strain LCB3, stronger effect = lower value 0.047 | locus YJL154C, strain vps35, stronger effect = lower value 0.057 | locus YJL164C, strain tpk1, stronger effect = lower value 0.0549 | locus YJL166W, strain qcr8, stronger effect = lower value 0.0563 | locus YJL168C, strain set2, stronger effect = lower value 0.0564 | locus YJL187C, strain SWE1 (second series), stronger effect = lower value 0.0398 | locus YJL187C, strain SWE1, stronger effect = lower value 0.0529 | locus YJR043C, strain POL32, stronger effect = lower value 0.0648 | [4] -0.000212 | locus YKL009W, strain mrt4, stronger effect = lower value 0.0643 | locus YKL068W, stronger effect = lower value 0.0564 | locus YKL085W, strain MDH1 (second series), stronger effect = lower value 0.0485 | locus YKL085W, strain MDH1, stronger effect = lower value 0.0485 | locus YKL160W, strain elf1, stronger effect = lower value 0.058 | locus YKR001C, strain vps1, stronger effect = lower value 0.0609 | locus YKR026C, strain gcn3, stronger effect = lower value 0.058 | locus YKR091W, strain srl3, stronger effect = lower value 0.0563 | locus YLL001W, strain dnm1, stronger effect = lower value 0.0595 | locus YLL026W, stronger effect = lower value 0.0533 | locus YLL041C, strain sdh2, stronger effect = lower value 0.0527 | locus YLR027C, strain aat2, stronger effect = lower value 0.0516 | locus YLR039C, strain RIC1, stronger effect = lower value 0.101 | locus YLR058C, strain SHM2, stronger effect = lower value 0.0432 | locus YLR102C, strain apc9, stronger effect = lower value 0.058 | [5] 0.126 | locus YLR221C, strain rsa3, stronger effect = lower value 0.0565 | locus YLR258W, strain gsy2, stronger effect = lower value 0.0549 | locus YLR262C, strain YPT6 (second series), stronger effect = lower value 0.0739 | locus YLR262C, strain YPT6, stronger effect = lower value 0.0999 | locus YLR268W, strain sec22, stronger effect = lower value 0.0648 | locus YLR320W, strain mms22, stronger effect = lower value 0.0701 | locus YLR330W, strain CHS5, stronger effect = lower value 0.0543 | locus YLR342W, strain FKS1 (second series), stronger effect = lower value 0.0596 | locus YLR342W, strain FKS1, stronger effect = lower value 0.0608 | locus YLR357W, strain rsc2, stronger effect = lower value 0.119 | locus YLR370C, strain arc18, stronger effect = lower value 0.0588 | locus YLR371W, strain rom2, stronger effect = lower value 0.0606 | locus YLR384C, strain iki3, stronger effect = lower value 0.0569 | locus YLR418C, strain cdc73, stronger effect = lower value 0.0923 | locus YML016C, strain PPZ1, stronger effect = lower value 0.0531 | locus YML032C, strain rad52, stronger effect = lower value 0.0676 | locus YML120C, strain ndi1, stronger effect = lower value 0.0532 | locus YML124C, strain tub3, stronger effect = lower value 0.0589 | locus YMR058W, strain fet3, stronger effect = lower value 0.0569 | locus YMR078C, strain ctf18, stronger effect = lower value 0.0681 | locus YMR125W, strain sto1, stronger effect = lower value 0.0655 | locus YMR129W, stronger effect = lower value 0.0538 | locus YMR205C, strain PFK2, stronger effect = lower value 0.0777 | locus YMR223W, strain ubp8, stronger effect = lower value 0.061 | locus YMR231W, strain pep5, stronger effect = lower value 0.0645 | locus YMR307W, strain GAS1, stronger effect = lower value 0.134 | locus YNL067W, strain RPL9B, stronger effect = lower value 0.0493 | locus YNL071W, strain lat1, stronger effect = lower value 0.0582 | locus YNL153C, strain GIM3, stronger effect = lower value 0.0537 | [6] -0.00168 | locus YNL209W, strain ssb2, stronger effect = lower value 0.0552 | locus YNL233W, strain BNI4, stronger effect = lower value 0.0562 | locus YNL248C, strain rpa49, stronger effect = lower value 0.0711 | locus YNL250W, strain rad50, stronger effect = lower value 0.0768 | locus YNL271C, strain bni1, stronger effect = lower value 0.0589 | locus YNL298W, strain CLA4, stronger effect = lower value 0.0577 | locus YNL307C, strain MCK1, stronger effect = lower value 0.0655 | locus YNL322C, strain KRE1 (second series), stronger effect = lower value 0.06 | locus YNL322C, strain KRE1, stronger effect = lower value 0.048 | locus YNR049C, strain mso1, stronger effect = lower value 0.0552 | locus YNR052C, strain pop2, stronger effect = lower value 0.0583 | locus YOL147C, strain pex11, stronger effect = lower value 0.0569 | locus YOR001W, strain rrp6, stronger effect = lower value 0.0649 | locus YOR061W, strain CKA2, stronger effect = lower value 0.0309 | locus YOR069W, strain VPS5, stronger effect = lower value 0.0516 | locus YOR070C, strain gyp1, stronger effect = lower value 0.0562 | locus YOR080W, strain dia2, stronger effect = lower value 0.0607 | locus YOR083W, strain WHI5, stronger effect = lower value 0.0593 | locus YOR106W, strain vam3, stronger effect = lower value 0.0617 | locus YOR136W, strain idh2, stronger effect = lower value 0.0704 | locus YOR144C, strain elg1, stronger effect = lower value 0.0544 | locus YOR184W, strain ser1, stronger effect = lower value 0.0674 | [7] 0.0972 | locus YOR265W, strain rbl2, stronger effect = lower value 0.0533 | locus YOR270C, strain vph1, stronger effect = lower value 0.0863 | locus YOR290C, strain snf2, stronger effect = lower value 0.0573 | locus YOR316C, strain cot1, stronger effect = lower value 0.0567 | locus YPL051W, strain arl3, stronger effect = lower value 0.06 | locus YPL055C, strain LGE1, stronger effect = lower value 0.0709 | locus YPL078C, strain atp4, stronger effect = lower value 0.0604 | locus YPL106C, strain sse1, stronger effect = lower value 0.0881 | locus YPL240C, strain hsp82, stronger effect = lower value 0.0535 | locus YPL241C, strain CIN2, stronger effect = lower value 0.0502 | [8] 0.113 | locus YPR119W, strain clb2, stronger effect = lower value 0.0599 | locus YPR141C, strain kar3, stronger effect = lower value 0.0617 | locus YPR163C, strain tif3, stronger effect = lower value 0.0683 | locus YPR167C, strain met16, stronger effect = lower value 0.06 | strain wtn01, stronger effect = lower value 0.061

CCCCCCCCCCCCCCCCCCCCCCO
inactive: [1] 1.08 | [2] 0.973 | [3] 0.989 | [4] 0.967 | [5] 0.965 | [6] 0.916 | [7] 0.99 | [8] 0.99
